The nature of experiment [1]: NCI Yeast Anticancer Drug Screen. Data for the rad50 strain (AID 155).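 Note: 0% = growth of vehicle-only cultures of the same strain.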 The following applies: S. cerevisiae rad50 strain growth inhibition, stronger effect = higher value. The method, boiled down:
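Readout: growth inhibition relative to vehicle-treated cultures. Compound exposure was carried out in a genetically defined yeast strain deficient in DNA damage repair.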

Experiment [2] can be described thus: NCI Yeast Anticancer Drug Screen. Data for the mec2-1 strain (AID 157). The following applies: S. cerevisiae mec2-1 strain, stronger effect = higher value. Summed up: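 Mutant yeast (mec2-1) grown with compound; growth inhibition relative to vehicle control reported.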
A short description of experiment [3]: NCI Yeast Anticancer Drug Screen. Data for the sgs1 mgt1 strain (AID 161).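 Note: 0% = growth of cultures given vehicle only.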 The following applies: S. cerevisiae sgs1 mgt1 strain, stronger effect = higher value. Summed up:
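Compounds are added to genetically altered yeast, and growth is compared with cultures given vehicle alone to give percent inhibition.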

Experiment [4] is described as follows: NCI Yeast Anticancer Drug Screen. Data for the cln2 rad14 strain (AID 165).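 Note: 0% = growth equal to vehicle treated cultures.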 The following applies: S. cerevisiae cln2 rad14 strain, stronger effect = higher value. The method, boiled down:
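Readout is yeast growth inhibition versus vehicle-treated controls, using a strain with cln2 and rad14 alterations exposed to compound.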

Experiment [5] can be described thus: NCI Yeast Anticancer Drug Screen. Data for the bub3 strain (AID 167). The following applies: S. cerevisiae bub3 mutant strain, stronger effect = higher value. The method, boiled down: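 Readout: yeast growth inhibition, expressed relative to vehicle-only wells. The test organism is a mutant strain from a panel with lesions in DNA repair or checkpoint genes.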
Experiment [6] can be described thus: NCI Yeast Anticancer Drug Screen. Data for the mlh1 rad18 strain (AID 175). The following applies: S. cerevisiae mlh1 rad18 strain growth inhibition, stronger effect = higher value. The method, boiled down:
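Genetically defined yeast (DNA repair-deficient) exposed to compounds; growth inhibition determined relative to vehicle.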

Setting [7] is: at 5.0 µM (retest, dose inferred, filed as 0.5).
Setting [8] is: at 50.0 µM (retest, dose inferred, filed as 5.0).

This is part of a sample that, as a whole, favours compounds with a hit. Of some 79,000 tested, about 15% had one in any assay. Unmarked numbers belong to inactive results. Active and inactive are the calls of the source. Cut-off read from the data, not from the text of the source: active = growth inhibition above about 70%; inactive = the rest.

Take `O=C(O)C(=O)Cc1ccc(O)cc1`: the growth inhibition is -18% in experiment [1] (setting [7]); -30% in experiment [1] (setting [8]); 68.2% in experiment [1] (at 50.0 µM); -20% in experiment [2] (setting [7]); -25% in experiment [2] (setting [8]); 12.7% in experiment [2] (at 50.0 µM). Further, the growth inhibition is -10% in experiment [3] (setting [7]); -26% in experiment [3] (setting [8]); 57% in experiment [3] (at 50.0 µM); -5% in experiment [4] (setting [7]); 7% in experiment [4] (setting [8]); 49.1% in experiment [4] (at 50.0 µM). The growth inhibition is -24% in experiment [5] (setting [7]); -20% in experiment [5] (setting [8]); 70.7% (active) in experiment [5] (at 50.0 µM); -48% in experiment [6] (setting [7]); -69% in experiment [6] (setting [8]); 61% in experiment [6] (at 50.0 µM).
For the compound `CC1NC(=O)OC1(C)c1ccccc1` (stereo not given), the growth inhibition is 3% in experiment [1] (setting [7]); -3% in experiment [1] (setting [8]); 50.5% in experiment [1] (at 50.0 µM); -5% in experiment [2] (setting [7]); -12% in experiment [2] (setting [8]); 9.2% in experiment [2] (at 50.0 µM). The growth inhibition is 2% in experiment [3] (setting [7]); 2% in experiment [3] (setting [8]); -7.5% in experiment [3] (at 50.0 µM); 1% in experiment [4] (setting [7]); -4% in experiment [4] (setting [8]); -35.8% in experiment [4] (at 50.0 µM). The growth inhibition is 10% in experiment [5] (setting [7]); 30% in experiment [5] (setting [8]); 12.1% in experiment [5] (at 50.0 µM); 12% in experiment [6] (setting [7]); 1% in experiment [6] (setting [8]); -20.6% in experiment [6] (at 50.0 µM).
For `CC1(C)COC(C)(C(=O)O)OC1`, the growth inhibition was 2% in experiment [1] (setting [7]); -5% in experiment [1] (setting [8]); 51.6% in experiment [1] (at 50.0 µM); -2% in experiment [2] (setting [7]); -1% in experiment [2] (setting [8]); -3.35% in experiment [2] (at 50.0 µM). Further, the growth inhibition was 4% in experiment [3] (setting [7]); 2% in experiment [3] (setting [8]); -5.8% in experiment [3] (at 50.0 µM); 0% in experiment [4] (setting [7]); -6% in experiment [4] (setting [8]); -50.7% in experiment [4] (at 50.0 µM). For the same compound, the growth inhibition in experiment [5] (setting [7]) is -4%; in experiment [5] (setting [8]) it was 0%; in experiment [5] (at 50.0 µM) it was -1.8%; in experiment [6] (setting [7]), 6%; in experiment [6] (setting [8]) it was -1%; in experiment [6] (at 50.0 µM), -8%.
Turning to `CC(=O)Oc1cccc2c(C(=O)CCl)ccnc12`, the growth inhibition is 87% (active) in experiment [1] (setting [7]); 99% (active) in experiment [1] (setting [8]); 99.1% (active) in experiment [1] (at 50.0 µM); 86% (active) in experiment [2] (setting [7]); 99% (active) in experiment [2] (setting [8]); 95% (active) in experiment [2] (at 50.0 µM). Moreover, the growth inhibition in experiment [3] (setting [7]) is 96% (active); in experiment [3] (setting [8]), 99% (active); in experiment [3] (at 50.0 µM), 99.2% (active); in experiment [4] (setting [7]), 15%; in experiment [4] (setting [8]), 99% (active); in experiment [4] (at 50.0 µM), 92% (active). The growth inhibition in experiment [5] (setting [7]) was 90% (active); in experiment [5] (setting [8]), 18%; in experiment [5] (at 50.0 µM) it was 95.3% (active); in experiment [6] (setting [7]), 73% (active); in experiment [6] (setting [8]), 99% (active); in experiment [6] (at 50.0 µM), 98.8% (active).
In the case of `CCc1c(-c2ccccc2)c(CN2CCCCC2)c2ccccn12`, the growth inhibition was 6% in experiment [1] (setting [7]); 3% in experiment [1] (setting [8]); -1.4% in experiment [1] (at 50.0 µM); 13% in experiment [2] (setting [7]); 13% in experiment [2] (setting [8]); -4.85% in experiment [2] (at 50.0 µM). In addition, the growth inhibition in experiment [3] (setting [7]) is 0%; in experiment [3] (setting [8]), 37%; in experiment [3] (at 50.0 µM) it was 88.2% (active); in experiment [4] (setting [7]), -6%; in experiment [4] (setting [8]), 26%; in experiment [4] (at 50.0 µM) it was -20%. The growth inhibition in experiment [5] (setting [7]) was -4%; in experiment [5] (setting [8]), 26%; in experiment [5] (at 50.0 µM), -5.5%; in experiment [6] (setting [7]), -12%; in experiment [6] (setting [8]), 5%; in experiment [6] (at 50.0 µM) it was 21.9%.
On to `O=C1C=CC(=NN=C(c2ccccc2)c2ccccc2)C=C1`, for which the growth inhibition in experiment [1] (setting [7]) was -27%; in experiment [1] (setting [8]), -1%; in experiment [1] (at 50.0 µM) it was 55%; in experiment [2] (setting [7]), -16%; in experiment [2] (setting [8]), -21%; in experiment [2] (at 50.0 µM), 54.5%. The growth inhibition in experiment [3] (setting [7]) was -21%; in experiment [3] (setting [8]), -10%; in experiment [3] (at 50.0 µM), 38.1%; in experiment [4] (setting [7]), -27%; in experiment [4] (setting [8]) it was -17%; in experiment [4] (at 50.0 µM), 44%. The growth inhibition in experiment [5] (setting [7]) was -14%; in experiment [5] (setting [8]) it was -22%; in experiment [5] (at 50.0 µM) it was 63.9%; in experiment [6] (setting [7]), -38%; in experiment [6] (setting [8]), -2%; in experiment [6] (at 50.0 µM), 53%.
In the case of `Cc1nc(N)sc1N=Nc1ccc(Cl)cc1`, the growth inhibition in experiment [1] (setting [7]) is -16%; in experiment [1] (setting [8]) it was 55%; in experiment [1] (at 50.0 µM), 78% (active); in experiment [2] (setting [7]), 7%; in experiment [2] (setting [8]), 62%; in experiment [2] (at 50.0 µM) it was 50%. Further, the growth inhibition is -5% in experiment [3] (setting [7]); 62% in experiment [3] (setting [8]); 57.2% in experiment [3] (at 50.0 µM); 5% in experiment [4] (setting [7]); 24% in experiment [4] (setting [8]); 66.7% in experiment [4] (at 50.0 µM). The growth inhibition in experiment [5] (setting [7]) was 10%; in experiment [5] (setting [8]), 52%; in experiment [5] (at 50.0 µM), 81.8% (active); in experiment [6] (setting [7]) it was 21%; in experiment [6] (setting [8]), 77% (active); in experiment [6] (at 50.0 µM), 84.5% (active).
For `Cc1ccc(S(=O)/C=C/S(=O)(=O)c2ccc(C)cc2)cc1` (stereo not given), the growth inhibition in experiment [1] (setting [7]) was 99% (active); in experiment [1] (setting [8]) it was 99% (active); in experiment [1] (at 50.0 µM), 99.3% (active); in experiment [2] (setting [7]), 99% (active); in experiment [2] (setting [8]) it was 100% (active); in experiment [2] (at 50.0 µM), 99.6% (active). For the same compound, the growth inhibition was 100% (active) in experiment [3] (setting [7]); 100% (active) in experiment [3] (setting [8]); 99.5% (active) in experiment [3] (at 50.0 µM); 98% (active) in experiment [4] (setting [7]); 100% (active) in experiment [4] (setting [8]); 99.5% (active) in experiment [4] (at 50.0 µM). Besides, the growth inhibition was 99% (active) in experiment [5] (setting [7]); 100% (active) in experiment [5] (setting [8]); 99.6% (active) in experiment [5] (at 50.0 µM); 100% (active) in experiment [6] (setting [7]); 100% (active) in experiment [6] (setting [8]); 99.5% (active) in experiment [6] (at 50.0 µM).
With `C=C1C(=O)C23C(O)C1CC[C@H]2C12CCCC(C)(COC(C)=O)[C@H]1[C@H](O)[C@]3(O)OC2` (stereo not given in full), the growth inhibition was 28% in experiment [1] (setting [7]); 94% (active) in experiment [1] (setting [8]); 90.4% (active) in experiment [1] (at 50.0 µM); 26% in experiment [2] (setting [7]); 97% (active) in experiment [2] (setting [8]); 92.2% (active) in experiment [2] (at 50.0 µM). Besides, the growth inhibition in experiment [3] (setting [7]) was 83% (active); in experiment [3] (setting [8]) it was 97% (active); in experiment [3] (at 50.0 µM), 92.2% (active); in experiment [4] (setting [7]), 77% (active); in experiment [4] (setting [8]) it was 96% (active); in experiment [4] (at 50.0 µM), 89.2% (active). The growth inhibition in experiment [5] (setting [7]) is 22%; in experiment [5] (setting [8]) it was 96% (active); in experiment [5] (at 50.0 µM), 90% (active); in experiment [6] (setting [7]), 43%; in experiment [6] (setting [8]), 95% (active); in experiment [6] (at 50.0 µM), 89.2% (active).
In the case of `O=C(c1ccc(Cl)cc1)c1ccc(OCCCOc2ccc(C(=O)c3ccc(Cl)cc3)cc2)cc1`, the growth inhibition in experiment [1] (setting [7]) is -14%; in experiment [1] (setting [8]), -32%; in experiment [1] (at 50.0 µM), 17.5%; in experiment [2] (setting [7]), -13%; in experiment [2] (setting [8]), 2%; in experiment [2] (at 50.0 µM) it was -16.1%. Besides, the growth inhibition is -18% in experiment [3] (setting [7]); -4% in experiment [3] (setting [8]); -2.15% in experiment [3] (at 50.0 µM); -30% in experiment [4] (setting [7]); -7% in experiment [4] (setting [8]); 38.1% in experiment [4] (at 50.0 µM). The growth inhibition is -14% in experiment [5] (setting [7]); -14% in experiment [5] (setting [8]); -14.6% in experiment [5] (at 50.0 µM); -22% in experiment [6] (setting [7]); -26% in experiment [6] (setting [8]); -1.7% in experiment [6] (at 50.0 µM).

Source of the values: PubChem BioAssay (NCI).
